Results filed as inconclusive are left out. Active and inactive are the calls of the source. Unless noted, the call rests on the fitted dose curve; in most records, active means well fitted curve in the direction sought with a large enough effect in the repeat runs; inconclusive means weak or mixed curves; inactive means no such curve, though single readings can be large; an effect the other way counts as inactive or inconclusive.
Key:
[1] = qHTS assay to test for compound auto fluorescence at 535 nm (green) in HEK293 cells (AID 720680)
[2] = qHTS assay to test for compound auto fluorescence at 460 nm (blue) in HEK293 cell free culture (AID 720681)
How it was run: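 Blue fluorescence (Ex 405/Em 460 nm, triamterene-equivalent) was read immediately after pin transfer of compound or DMSO into medium (DMEM, 10% FBS) without cells.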

[3] = qHTS assay to test for compound auto fluorescence at 535 nm (green) in HEK293 cell free culture (AID 720682)
How it was run: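 Using fluorescein as calibrant, autofluorescence was quantified at 485/535 nm in cell-free DMEM containing 10% FBS after pintool addition of compound or vehicle.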

[4] = qHTS assay to test for compound auto fluorescence at 590 nm (red) in HEK293 cell free culture (AID 720683)
How it was run: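 Red-channel autofluorescence of compounds in culture medium (DMEM, 10% FBS), no cells, measured at 540/590 nm. Rose Bengal sodium is the reference fluorophore for equivalence.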

[5] = qHTS assay to test for compound auto fluorescence at 590 nm (red) in HepG2 cell free culture (AID 720684)
How it was run: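 Steps: dispense MEM/10% FBS medium, no cells; pin compound or DMSO vehicle; read red channel, Ex/Em 540/590 nm. Output given as Rose Bengal sodium equivalents.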

[6] = qHTS assay to test for compound auto fluorescence at 460 nm (blue) in HepG2 cell free culture (AID 720685)
How it was run: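 Compound (23 nL) or DMSO pinned into cell-free MEM with 10% FBS; blue fluorescence read at 405/460 nm excitation/emission, expressed as auto-fluorescence equivalency to triamterene.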

[7] = qHTS assay to test for compound auto fluorescence at 535 nm (green) in HepG2 cell free culture (AID 720686)
[8] = qHTS assay to test for compound auto fluorescence at 460 nm (blue) in HepG2 cells (AID 720687)
How it was run: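 Blue-channel autofluorescence (Ex/Em 405/460 nm, triamterene-equivalent) was measured after 1 hr compound exposure at 37 C, 5% CO2. Cells were HepG2, plated overnight at 37 C in MEM plus 10% FBS.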

[9] = qHTS assay to identify small molecule antagonists of the glucocorticoid receptor (GR) signaling pathway - cell viability counter screen (AID 720693); further: nearly all actives have a fitted effect of over 55% in size
[10] = qHTS assay to identify small molecule antagonists of the androgen receptor (AR) signaling pathway - cell viability counter screen (AID 743033; further: nearly all actives have a fitted effect of over 45% in size)
[11] = qHTS assay to identify small molecule antagonists of the androgen receptor (AR) signaling pathway using the MDA cell line - cell viability counter screen (AID 743041; further: nearly all actives have a fitted effect of over 45% in size)
How it was run: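 Cells were plated at 3,000 per well and left 5 h. Compounds in DMSO were then pinned in, followed by R1881. After 16 h at 37C, CellTiter-Fluor fluorescence gave viability.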

[12] = molecular target: Glucocorticoid receptor (Homo sapiens) (UniProt P04150); test: qHTS assay to identify small molecule agonists of the glucocorticoid receptor (GR) signaling pathway (AID 720691; active means well fitted activation curve with a large enough effect in the signal ratio in the repeat runs, not every such curve was filed as active; the % refers to the signal ratio)
How it was run: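 Beta-lactamase reporter activity, read as fluorescence intensity, was measured in GR-bla HeLa cells exposed to compounds for 18 h at 37 C and then loaded with LiveBLAzer B/G FRET substrate for 2 h at room temperature.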

[13] = molecular target: Glucocorticoid receptor (Homo sapiens) (UniProt P04150); test: qHTS assay to identify small molecule antagonists of the glucocorticoid receptor (GR) signaling pathway (AID 720692; active means well fitted inhibition curve with a large enough effect in the signal ratio in the repeat runs, not every such curve was filed as active; the % refers to the signal ratio)
How it was run: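 Fluorescence from cleaved LiveBLAzer B/G FRET substrate reports GRE-driven beta-lactamase in HeLa cells; compounds are tested against 5 nM dexamethasone (final) over 18 h at 37 C, substrate incubation 2 h at room temperature.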

[14] = qHTS assay for identifying genotoxic compounds that show differential cytotoxicity against isogenic chicken DT40 cell lines with known DNA damage response pathways - wild type cell line (AID 743012); further: nearly all actives have a fitted effect of over 60% in size; further: potency means the concentration at half of the fitted maximal effect
How it was run: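 Quantitative HTS on parental DT40 cells: 40 h compound treatment at 37 C/5% CO2, with viability then determined by CellTiter-Glo luminescence. Values serve as the DNA repair-proficient reference for differential cytotoxicity.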

[15] = qHTS assay for identifying genotoxic compounds that show differential cytotoxicity against isogenic chicken DT40 cell lines with known DNA damage response pathways - Rev3 mutant cell line (AID 743014); further: nearly all actives have a fitted effect of over 55% in size; further: potency means the concentration at half of the fitted maximal effect
[16] = qHTS assay for identifying genotoxic compounds that show differential cytotoxicity against isogenic chicken DT40 cell lines with known DNA damage response pathways - Rad54/Ku70 mutant cell line (AID 743015); further: nearly all actives have a fitted effect of over 60% in size; further: potency means the concentration at half of the fitted maximal effect
[17] = molecular target: Androgen receptor (Homo sapiens) (UniProt P10275); test: qHTS assay to identify small molecule antagonists of the androgen receptor (AR) signaling pathway (AID 743035; active means well fitted inhibition curve with a large enough effect in the signal ratio in the repeat runs, not every such curve was filed as active; the % refers to the signal ratio)
How it was run: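 Cell line: GeneBLAzer AR-UAS-bla GripTite (HEK293). Stimulus: R1881 added after compound. Exposure: 16 h, 37C, 5% CO2. Readout: LiveBLAzer B/G FRET fluorescence after 2 h at room temperature.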

[18] = molecular target: Androgen receptor (Homo sapiens) (UniProt P10275); test: qHTS assay to identify small molecule agonists of the androgen receptor (AR) signaling pathway (AID 743036; active means well fitted activation curve with a large enough effect in the signal ratio in the repeat runs, with a control signal flat, not every such curve was filed as active; the % refers to the signal ratio)
How it was run: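 In this Tox21 qHTS, 2,000 HEK293 AR-bla cells per well were incubated with compounds for 16 h at 37C and 5% CO2. Fluorescence intensity was recorded 2 h after adding LiveBLAzer B/G FRET substrate at room temperature.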

[19] = molecular target: Androgen receptor (Homo sapiens) (UniProt P10275); test: qHTS assay to identify small molecule agonists of the androgen receptor (AR) signaling pathway using the MDA cell line (AID 743040; further: nearly all actives have a fitted effect of over 20% in size; further: potency means the concentration at half of the fitted maximal effect)
How it was run: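 Cells plated, 5 h at 37C/0% CO2; compound or DMSO pinned; 16 h at 37C; ONE-Glo added; luminescence measured after 30 min at room temperature. Reporter line: MDA-kb2 with MMTV-luciferase responsive to AR and GR.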

[20] = molecular target: Androgen receptor (Homo sapiens) (UniProt P10275); test: qHTS assay to identify small molecule antagonists of the androgen receptor (AR) signaling pathway using the MDA cell line (AID 743042; further: nearly all actives have a fitted effect of over 55% in size)
How it was run: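 Antagonist mode: compounds plus R1881 agonist added to MDA-kb2 AR-luc cells, incubated 16 h at 37C. Luciferase reporter luminescence quantified, with multiplexed CellTiter-Fluor readout for cell viability.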
On the % scale 0 is the no-effect control and ±100 the full control effect.

Sequence of Androgen receptor (Homo sapiens) (P10275 whole entry, looked up): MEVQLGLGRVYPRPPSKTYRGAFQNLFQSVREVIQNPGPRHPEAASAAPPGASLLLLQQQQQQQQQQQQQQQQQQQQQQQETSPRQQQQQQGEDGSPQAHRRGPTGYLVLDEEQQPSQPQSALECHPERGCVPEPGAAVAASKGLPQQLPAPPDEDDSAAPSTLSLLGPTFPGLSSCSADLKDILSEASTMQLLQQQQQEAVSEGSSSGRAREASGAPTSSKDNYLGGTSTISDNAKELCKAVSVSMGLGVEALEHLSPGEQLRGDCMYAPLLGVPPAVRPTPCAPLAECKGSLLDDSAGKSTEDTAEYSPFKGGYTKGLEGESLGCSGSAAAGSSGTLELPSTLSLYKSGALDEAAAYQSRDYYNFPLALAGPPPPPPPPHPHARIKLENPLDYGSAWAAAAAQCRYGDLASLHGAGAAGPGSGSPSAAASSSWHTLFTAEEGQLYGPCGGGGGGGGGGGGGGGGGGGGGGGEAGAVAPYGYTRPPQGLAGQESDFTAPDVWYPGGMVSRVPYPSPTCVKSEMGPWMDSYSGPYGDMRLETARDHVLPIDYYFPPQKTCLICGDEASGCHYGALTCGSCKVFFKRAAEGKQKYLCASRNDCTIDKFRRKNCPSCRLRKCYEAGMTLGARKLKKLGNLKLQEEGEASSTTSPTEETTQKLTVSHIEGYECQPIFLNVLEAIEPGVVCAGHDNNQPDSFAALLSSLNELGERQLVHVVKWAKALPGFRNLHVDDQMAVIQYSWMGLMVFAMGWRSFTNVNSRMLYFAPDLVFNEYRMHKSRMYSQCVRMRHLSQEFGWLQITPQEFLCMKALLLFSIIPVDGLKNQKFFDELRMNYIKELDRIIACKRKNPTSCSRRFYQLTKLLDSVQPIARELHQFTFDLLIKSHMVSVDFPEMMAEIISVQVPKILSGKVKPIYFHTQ
Sequence of Glucocorticoid receptor (Homo sapiens) (P04150 whole entry, looked up): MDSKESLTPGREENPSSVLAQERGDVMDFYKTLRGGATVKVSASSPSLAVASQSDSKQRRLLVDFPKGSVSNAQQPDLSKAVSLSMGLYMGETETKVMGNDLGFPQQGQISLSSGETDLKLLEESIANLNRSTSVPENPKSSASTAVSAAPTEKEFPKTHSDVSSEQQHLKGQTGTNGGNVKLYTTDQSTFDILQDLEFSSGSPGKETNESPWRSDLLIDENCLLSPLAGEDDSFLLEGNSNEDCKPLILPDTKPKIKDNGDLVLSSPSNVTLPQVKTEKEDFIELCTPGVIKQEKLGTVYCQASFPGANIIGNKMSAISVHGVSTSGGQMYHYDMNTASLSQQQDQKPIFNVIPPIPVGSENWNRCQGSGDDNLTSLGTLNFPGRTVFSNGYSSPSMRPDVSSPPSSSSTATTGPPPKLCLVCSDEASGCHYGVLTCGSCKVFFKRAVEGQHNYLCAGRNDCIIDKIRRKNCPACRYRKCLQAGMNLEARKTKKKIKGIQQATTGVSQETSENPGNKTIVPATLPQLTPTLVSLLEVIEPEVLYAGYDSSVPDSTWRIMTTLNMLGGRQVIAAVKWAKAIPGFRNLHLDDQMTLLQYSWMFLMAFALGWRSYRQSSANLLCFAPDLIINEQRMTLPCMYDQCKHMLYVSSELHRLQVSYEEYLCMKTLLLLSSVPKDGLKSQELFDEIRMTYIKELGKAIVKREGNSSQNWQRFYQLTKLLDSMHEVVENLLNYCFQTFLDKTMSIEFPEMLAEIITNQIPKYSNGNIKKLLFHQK

ICCc1ccccc1
inactive: outcome [1] | outcome [2] | outcome [3] | outcome [4] | outcome [5] | outcome [6] | outcome [7] | outcome [8] | outcome [9] | outcome [10] | Potency [11]

CCOc1ccc(NC(N)=O)cc1
inactive: outcome [1] | outcome [2] | outcome [3] | outcome [4] | outcome [5] | outcome [6] | outcome [7] | Potency [12] | Potency [13] | outcome [9] | Potency [14] | Potency [15] | Potency [16] | outcome [10] | Potency [11]

CC1=NN(c2cc(Cl)c(S(=O)(=O)O)cc2Cl)C(=O)C1N=Nc1ccc(S(=O)(=O)O)cc1 (stereo unspecified)
inactive: outcome [1] | outcome [2] | outcome [3] | outcome [4] | outcome [5] | outcome [6] | outcome [7] | outcome [9] | Potency [15] | outcome [10] | Potency [11]

CCN(CC)CCNC(=O)COc1ccc(Cl)cc1
inactive: outcome [1] | outcome [2] | outcome [3] | outcome [4] | outcome [5] | outcome [6] | outcome [7] | Potency [12] | Potency [13] | outcome [9] | Potency [15]

COc1ccccc1OCC(O)COC(N)=O (stereo unspecified)
inactive: fluorescence, % of fluorescein [1] -0.023% [at 18.6 µM] | fluorescence, % of fluorescent control [2] 0.143% [at 18.6 µM] | activity change [3] 0.0183% [at 18.6 µM] | fluorescence, % of fluorescent control [4] -0.113% [at 18.6 µM] | fluorescence, % of Rose Bengal [5] 0.679% [at 18.6 µM] | fluorescence, % of fluorescent control [6] 0.0993% [at 18.6 µM] | fluorescence, % of fluorescein control [7] -0.0199% [at 18.6 µM] | Potency [12] | outcome [9] | Potency [14] | Potency [15] | outcome [10] | Potency [11]

CCOc1ccc(OCC)c(Cl)c1
inactive: outcome [1] | outcome [2] | outcome [3] | outcome [5] | outcome [6] | outcome [7] | outcome [8] | Potency [12] | outcome [9] | Potency [14] | Potency [15] | Potency [16] | outcome [10]

CC(C)CCCCCCc1ccc(OCCOCCO)cc1
inactive: outcome [1] | outcome [2] | outcome [3] | outcome [4] | outcome [5] | outcome [6] | outcome [7] | outcome [9] | Potency [17] | outcome [18] | Potency [19] | Potency [11] | outcome [20]

Cc1ccsc1C(=CCCN1CCC[C@@H](C(=O)O)C1)c1sccc1C
inactive: outcome [1] | outcome [2] | outcome [3] | outcome [4] | outcome [5] | outcome [6] | outcome [7] | outcome [9] | Potency [14] | Potency [15] | Potency [16] | outcome [10] | Potency [17] | outcome [18] | Potency [19] | outcome [20]

NNS(=O)(=O)c1ccc(Oc2ccc(S(=O)(=O)NN)cc2)cc1
active: Potency [15] 27.3 µM
inactive: outcome [1] | outcome [2] | outcome [3] | outcome [4] | outcome [5] | outcome [6] | outcome [7] | outcome [8] | outcome [9] | outcome [10] | Potency [11]

C[C@@H]1CN(c2c(F)c(F)c3c(=O)c(C(=O)O)cn(C4CC4)c3c2F)C[C@H](C)N1
inactive: outcome [1] | outcome [2] | outcome [3] | outcome [4] | outcome [5] | outcome [6] | outcome [7] | Potency [12] | Potency [13] | outcome [9] | Potency [15] | Potency [16] | outcome [10] | Potency [17] | Potency [11] | outcome [20]
active: Potency [19] 26.6 µM

O=C1C=CC(=O)O1
inactive: outcome [1] | outcome [2] | outcome [3] | outcome [4] | outcome [5] | outcome [6] | outcome [7] | Potency [12] | outcome [9] | Potency [14] | Potency [15] | Potency [16] | Potency [11]

O=C(O)CN(CCN(CC(=O)O)CC(=O)O)CCN(CC(=O)O)CC(=O)O
inactive: outcome [1] | outcome [2] | outcome [3] | outcome [4] | outcome [5] | outcome [6] | outcome [7] | Potency [12] | outcome [9] | outcome [10] | Potency [11]
active: Potency [15] 26.6 µM | Potency [16] 18.8 µM

NC(=O)Cc1cccc(C(=O)c2ccccc2)c1N
inactive: outcome [1] | outcome [2] | outcome [3] | outcome [4] | outcome [5] | outcome [6] | outcome [7] | Potency [12] | Potency [13] | outcome [9] | Potency [15] | Potency [16] | outcome [10] | Potency [11]

CN(C)C(=O)NC1(c2ccccc2)CCN(CCC[C@]2(c3ccc(Cl)c(Cl)c3)CCCN(C(=O)c3ccccc3)C2)CC1
active: Potency [14] 10.3 µM | Potency [15] 14.6 µM | Potency [16] 9.2 µM
inactive: fluorescence, % of fluorescein [1] -0.116% [at 18.6 µM] | fluorescence, % of fluorescent control [2] 0.05% [at 18.6 µM] | activity change [3] 0.0134% [at 18.6 µM] | fluorescence, % of fluorescent control [4] -0.159% [at 18.6 µM] | fluorescence, % of Rose Bengal [5] -0.0596% [at 18.6 µM] | fluorescence, % of fluorescent control [6] -0.114% [at 18.6 µM] | fluorescence, % of fluorescein control [7] 0.0302% [at 18.6 µM] | Potency [12] | Potency [13] | outcome [9] | Potency [11]

From PubChem BioAssay (Tox21)
